Only a selection was taken, and hits are over-represented in it overall.
nsP2pro primary: Primary qHTS for inhibitors of NSP2Pro chikungunya virus (CHIKV) | FRET peptide cleavage, nsP2pro, fluorescence 1 h | Potency, µM (doses to about 24.9 µM), for the others: top-dose activity change, negative = inhibition, actives largely listed as inhibitors | hit rate 1.1% among 31,000; further: nearly all actives have a fitted effect of over 60% in size
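Enzyme 150 nM, substrate 2.5 uM (both final); Tris-HCl 10 mM pH 8.0 + 0.01% Tween 20; cpd up to 25 uM, 7 pts; 15 min preinc., 1 h RT; fluorescence ex 525/em 598.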
CHIKV nsP2 cell: Secondary cell base assay for inhibitors of NSP2Pro Chikungunya virus (CHIKV); shares compounds with nsP2pro primary; cell-based CHIKV nsP2 protease reporter assay; Potency, µM (series often up to 51.1 µM), inactives show top-dose activity change, negative = inhibition, usual class: inhibitors; hit rate 10% among 450; further: nearly all actives have a fitted effect of over 70% in size
CHIKV NSP2 FL: Selectivity profile for inhibitors of NSP2Pro chikungunya virus (CHIKV): Full length NSP2 enzyme counterscreen (CHIKV-NSP2). shares compounds with nsP2pro primary. Full-length CHIKV NSP2 protease enzymatic counterscreen. Potency, µM (top dose mostly 50.7 µM), inactives show at the highest dose activity change, negative = inhibition, most hits filed as inhibitors. hit rate 39% among 410. AID 1964101, 2024; further: nearly all actives have a fitted effect of over 65% in size
Furin counter: Selectivity profile for inhibitors of NSP2Pro chikungunya virus (CHIKV): Human furin counterscreen. shares compounds with nsP2pro primary. Recombinant human furin enzymatic counterscreen, fluorogenic substrate. Potency, µM (highest dose often 50.6 µM), inactives show at the top dose activity change, negative = inhibition, usual class: inhibitors. hit rate 6% among 410
nsP2 NS23 pep: Selectivity profile for inhibitors of NSP2Pro chikungunya virus (CHIKV): Endogenous NS2/3 peptide Counterscreen | shares compounds with nsP2pro primary | Purified CHIKV nsP2 protease, endogenous NS2/3 peptide cleavage | Potency, µM (highest dose often 51 µM), for the others: top-dose activity change, negative = inhibition, hits mostly inhibitors | hit rate 34% among 410 | AID 1964103, 2024; further: nearly all actives have a fitted effect of over 55% in size
Papain counter: Selectivity profile for inhibitors of NSP2Pro chikungunya virus (CHIKV): Papain Counterscreen; shares compounds with nsP2pro primary; purified papain protease activity, enzymatic inhibition; AID 1964104, 2024; Potency, µM (series often up to 51 µM), without a hit: at the top dose activity change, negative = inhibition, most hits filed as inhibitors; hit rate 5% among 410
nsP2pro conf qHTS: Confirmatory qHTS for inhibitors of NSP2Pro chikungunya virus (CHIKV); shares compounds with nsP2pro primary; Potency, µM (doses to about 25.5 µM), for the others: top-dose activity change, negative = inhibition, actives largely listed as inhibitors; CHIKV nsP2 protease enzymatic activity, qHTS; hit rate 43% among 410; further: nearly all actives have a fitted effect of over 75% in size
HCV NS3 4A cs: Selectivity profile for inhibitors of NSP2Pro chikungunya virus (CHIKV): NS34A-HCV Counterscreen. Potency, µM (series often up to 50.9 µM), usual class: inhibitors. AID 1964106, 2024. shares compounds with nsP2pro primary. HCV NS3/4A protease biochemical counterscreen. hit rate 20% among 410; further: nearly all actives have a fitted effect of over 55% in size
Starred values were filed as active, the others as inactive; i = inactive; ? = inconclusive; ! = not active in a repeat; [ ] = another dose, or the depositor's remark. The call rests on the fitted dose curve. On the % scale 0 is the no-effect control and ±100 the full control effect; potency means the concentration at half of the fitted maximal effect.

SMILES | nsP2pro primary | others
COc1ccc(S(=O)(=O)NC[C@H]2Cn3c(-c4ccc(Cl)cc4)cnc3CO2)cc1 | i
CN(C)Cc1nnc(C2CC(NC(=O)c3cc(-c4ccsc4)n[nH]3)C2)n1C (stereo not given) | -1%
CN1C[C@H](C(=O)N[C@]2(C)O[C@@]3(O)[C@@H]4CCCN4C(=O)[C@H](Cc4ccccc4)N3C2=O)C=C2c3cccc4[nH]cc(c34)C[C@H]21 | ? | CHIKV nsP2 cell=9%;CHIKV NSP2 FL=?;Furin counter=-14%;nsP2 NS23 pep=13µM*;Papain counter=46%;nsP2pro conf qHTS=?;HCV NS3 4A cs=i
Cc1ccnc(NC(=S)N2CCN(c3ccc(Cl)c(Cl)c3)CC2)c1 | i
COc1ccc(NS(=O)(=O)c2ccc(N)cc2)nn1 | -4%
O=C(Cc1ccc(Cl)c(Cl)c1)Nc1ccc([S+](=O)([O-])Nc2nnc(-c3ccccn3)s2)cc1 | i
COCC1CN(C)CC12CCN(C(=O)CCc1ccc(OC)cc1)CC2 (stereo not given) | 1%
Cc1cc(C)nc(NC(=S)N2CCN(c3cccc([N+](=O)[O-])c3)CC2)c1 | 3%
Cc1ccc(NC(=O)N2CCCC(c3nnc(CN(C)C)n3C)C2)cc1C (stereo not given) | 1%
COC(=O)c1cncc(NC(=O)c2cccs2)c1 | i
CC(C)c1nc2c(cnn2C)c(=O)n1N | -1%
COc1cccc(-c2nnnn2[C@H]2CO[C@H]3[C@@H]2OC[C@@H]3NC(=O)C2CCCCC2)c1 | 19%[39.2 µM]
Cc1nc2ccccc2c(-c2ccc3c(c2)CCCO3)c1C(OC(C)(C)C)C(=O)O (stereo not given) | -12%
CN1c2cccnc2CN(Cc2ccc(C(F)(F)F)cc2)CC[C@H]1CO | 6%[39.2 µM]
CC(=O)[O][Hg][c]1ccccc1 | 1.2µM* | CHIKV nsP2 cell=1.3µM*;CHIKV NSP2 FL=1.8µM*;Furin counter=1.2µM*;nsP2 NS23 pep=4.6µM*;Papain counter=-6%;nsP2pro conf qHTS=0.36µM*;HCV NS3 4A cs=?
COc1ccc(CC(=O)Nc2sc3c(c2C(=O)Nc2ccccc2)CCCCC3)cc1 | -11%
COC(=O)[C@H](O)[C@H]1C(C)(C)[C@H](OC(C)=O)[C@@]2(O)C(=O)[C@]1(C)C1CC[C@]3(C)C(CC(=O)O[C@H]3c3ccoc3)[C@]13O[C@@H]32 (stereo not given in full) | ? | CHIKV nsP2 cell=0%[17.6 µM];CHIKV NSP2 FL=?;Furin counter=-4%[17.3 µM];nsP2 NS23 pep=4%[17.2 µM];Papain counter=-8%[17.2 µM];nsP2pro conf qHTS=-14%[8.62 µM];HCV NS3 4A cs=?
C[C@H]1C[C@H]2[C@H]3CCC4=CC(=O)C=C[C@]4(C)[C@@]3(F)[C@@H](O)C[C@]2(C)[C@@]1(OC(=O)c1ccccc1)C(=O)CO | 4%
CN[C@@H]1[C@H](O)[C@H](O[C@@H]2[C@H](O)[C@@H](O[C@H]3O[C@H]([C@@H](C)NC)CC[C@H]3N)[C@@H](N)C[C@H]2N)OC[C@]1(C)O | 8%[5.1 µM]
CC(C)c1ccccc1-c1ncc(F)c(NCc2ccc(-n3ccnn3)cc2)n1 | i
CC(=O)N[C@H]1[C@H](O[C@H]2CC[C@@]3(C)C(CC[C@]4(C)C3CC=C3C5CC(C)(C)CC[C@]5(C(=O)O)[C@H](O)C[C@]34C)C2(C)C)O[C@H](CO[C@@H]2OC[C@H](O)[C@H](O)[C@H]2O[C@@H]2OC[C@@H](O)[C@H](O)[C@H]2O)[C@@H](O)[C@@H]1O (stereo not given in full) | 0%[5.1 µM]
Cc1cccc(Nc2nc(N)nc(CN3CC[C@@](O)(C4CCC4)[C@H](C)C3)n2)c1 | i
C=C(C)C(=O)O[C@H]1C[C@@](C)(O)C2(O)CCC(C)(/C=C3/OC(=O)C(COC)=C31)O2 (stereo not given in full) | ? | CHIKV nsP2 cell=?;CHIKV NSP2 FL=?;Furin counter=-10%[33.5 µM];nsP2 NS23 pep=?;Papain counter=-9%[33.5 µM];nsP2pro conf qHTS=?;HCV NS3 4A cs=?
CCCC1CC(C(=O)NC(C(C)Cl)C2OC(SC)C(OP(=O)(O)O)C(O)C2O)N(C)C1 (stereo not given) | -8%[10 µM]
Cc1ccc(CN2CCCc3nc(C)nc(-c4ccc(O)cc4)c3C2)cc1 | i
SMILES | nsP2pro primary | others
CCc1ccc(CN2CCc3nc(N4CCN(CC)CC4)ncc3C2)cc1 | 23%
CCCCCCCC/C=C/CCCCCCCC(=O)O | -24%
Nc1nc2c(s1)CCN(Cc1ccc(Cl)cc1)CC2 | 8.8µM* | CHIKV nsP2 cell=105%;CHIKV NSP2 FL=4%;Furin counter=7%;nsP2 NS23 pep=-17%;Papain counter=-12%;nsP2pro conf qHTS=?;HCV NS3 4A cs=i
O=C(CC1CCCC1)N1C[C@@H](CO)[C@@H]2Oc3ccc(Cl)cc3[C@@H]21 | -3%
Cc1ccc(S(=O)(=O)N2CCCCCC2c2nnc(C)o2)c(C)c1 (stereo not given) | 2%
COC(=O)N[C@H](C(=O)N1CCC[C@H]1c1ncc(-c2ccc(-c3ccc(-c4cnc([C@@H]5CCCN5C(=O)[C@@H](NC(=O)OC)C(C)C)[nH]4)cc3)cc2)[nH]1)C(C)C | ? | CHIKV nsP2 cell=-11%;CHIKV NSP2 FL=?;Furin counter=-8%;nsP2 NS23 pep=-19%;Papain counter=i;nsP2pro conf qHTS=?;HCV NS3 4A cs=i
C[C@]12CC[C@H]3[C@@H]([C@H](O)CC4=CC(=O)CC[C@@]43C)[C@@H]1CC[C@@H]2O | 3%
Cc1ncc(CSSCc2cnc(C)c(O)c2CO)c(CO)c1O | -6%
c1cncc(-c2ccc(CNc3nc(N4CCOCC4)nc4ccccc34)cc2)c1 | -6%
COc1ccc(C(=O)N(Cc2ccco2)Cc2ccco2)c(O)c1 | 5µM* | CHIKV nsP2 cell=21µM*;CHIKV NSP2 FL=?;Furin counter=-7%;nsP2 NS23 pep=?;Papain counter=-6%;nsP2pro conf qHTS=?;HCV NS3 4A cs=?
O=C(Nc1ccccc1F)N1CC2CCC(C1)N2Cc1ccc(-c2cc(F)cc(F)c2)cc1 | -3%
Cc1cc(S(=O)(=O)Nc2cnccc2C(=O)Nc2nc(-c3ccccc3)cs2)c(C)o1 | i
CCOC(=O)c1c(NC(=O)c2nc(S(C)(=O)=O)ncc2Cl)sc(C(C)=O)c1C | ? | CHIKV nsP2 cell=3.7µM*;CHIKV NSP2 FL=?;Furin counter=-12%;nsP2 NS23 pep=4.6µM*;Papain counter=-3%;nsP2pro conf qHTS=-96%;HCV NS3 4A cs=?
CNC(=O)c1cc(C)nc2onc(C3CCN(C(=O)NC4CCCC4)C3)c12 (stereo not given) | 1%
COC(=O)N[C@H](C(=O)N1CCC[C@H]1c1ncc(-c2ccc3c(c2)O[C@@H](c2ccccc2)n2c-3cc3cc(-c4cnc([C@@H]5CCCN5C(=O)[C@@H](NC(=O)OC)C(C)C)[nH]4)ccc32)[nH]1)C(C)C | 0%
COc1ccc(N(C)C(=O)c2c(C)oc3c2CN(Cc2ccc(F)cc2)CC3)cc1 | -30%
O=C(Nc1cccc(C(F)(F)F)c1)c1cc2nc(-c3ccco3)cc(C(F)(F)Cl)n2n1 | -2%
Cc1ccc2nc(NC(=O)c3cccn(Cc4ccccc4F)c3=O)sc2c1 | -13%
CN(C)c1ccc(-c2nc3ccccc3s2)cc1 | i
CC1=C2CC(O)(C(C)(C)O)C(O[C@@H]3O[C@H](CO)[C@@H](O)[C@H](O)[C@H]3O)CC(C)C2CC1=O (stereo not given in full) | 30%[10 µM]

Screening results deposited in PubChem BioAssay by National Center for Advancing Translational Sciences (NCATS).
